The campaign covered roughly 310,000 compounds. About 14,000 (4.5%) showed an effect of 50% or more. The effect is printed as a negative number. The list comes from a sample in which strong results are over-represented; it also holds similar structures and randomly drawn compounds.
target: human ether-à-go-go-related gene (hERG) potassium channel (human, UniProt Q12809); test: primary screen, population patch clamp on CHO cells stably expressing hERG; higher = less effect of the substance
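Further: peak tail current of the secondary pulse compared with the same well before compound.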

Chain of human ether-à-go-go-related gene (hERG) potassium channel (Q12809 whole entry, looked up): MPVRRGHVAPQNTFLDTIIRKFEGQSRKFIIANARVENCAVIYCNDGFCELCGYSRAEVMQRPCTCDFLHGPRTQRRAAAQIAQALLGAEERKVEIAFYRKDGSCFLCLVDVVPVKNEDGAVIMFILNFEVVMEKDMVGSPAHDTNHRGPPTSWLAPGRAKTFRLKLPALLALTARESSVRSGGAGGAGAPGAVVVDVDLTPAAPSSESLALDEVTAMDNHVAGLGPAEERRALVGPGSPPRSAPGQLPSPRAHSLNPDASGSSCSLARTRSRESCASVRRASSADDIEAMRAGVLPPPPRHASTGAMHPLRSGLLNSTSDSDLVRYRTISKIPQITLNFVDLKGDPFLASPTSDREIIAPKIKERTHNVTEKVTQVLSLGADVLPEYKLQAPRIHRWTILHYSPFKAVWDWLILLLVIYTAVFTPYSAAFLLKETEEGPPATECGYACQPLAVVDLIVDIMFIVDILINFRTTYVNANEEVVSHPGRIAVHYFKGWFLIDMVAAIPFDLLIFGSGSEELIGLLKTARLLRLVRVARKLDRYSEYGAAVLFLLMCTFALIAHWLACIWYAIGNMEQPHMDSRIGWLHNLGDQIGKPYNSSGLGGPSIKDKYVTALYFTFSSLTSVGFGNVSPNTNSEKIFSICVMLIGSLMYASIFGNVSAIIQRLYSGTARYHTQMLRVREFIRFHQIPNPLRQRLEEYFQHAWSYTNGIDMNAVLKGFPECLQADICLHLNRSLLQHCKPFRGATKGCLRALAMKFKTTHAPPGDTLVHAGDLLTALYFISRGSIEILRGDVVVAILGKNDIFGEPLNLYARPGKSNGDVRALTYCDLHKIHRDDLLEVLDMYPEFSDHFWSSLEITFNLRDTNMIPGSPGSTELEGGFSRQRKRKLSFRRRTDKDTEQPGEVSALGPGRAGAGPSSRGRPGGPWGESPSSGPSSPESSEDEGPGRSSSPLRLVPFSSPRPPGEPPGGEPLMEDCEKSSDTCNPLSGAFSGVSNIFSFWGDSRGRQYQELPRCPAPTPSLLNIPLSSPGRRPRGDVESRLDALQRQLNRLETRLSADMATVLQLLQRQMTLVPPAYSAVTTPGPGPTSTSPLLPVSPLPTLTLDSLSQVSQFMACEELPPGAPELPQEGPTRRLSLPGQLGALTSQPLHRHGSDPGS

Compound | hERG current change (%, negative = inhibition) at 10uM
Cc1cc2c(=O)n(CC(=O)N3CCN(c4ccc(F)cc4)CC3)cnc2s1 | -12.4%
COC(=O)Cn1c(=O)c(C(=O)CCl)c(N)n(Cc2ccccc2)c1=O | -0.133%
CCCCn1c(N)c(N(CC(C)C)C(=O)C2CC(=O)N(c3ccc(CC)cc3)C2)c(=O)[nH]c1=O (stereo not drawn) | 18.8%
Cc1cc(C)cc(N(CC(=O)Nc2ccc(C)cc2Cl)S(=O)(=O)c2c(C)[nH]c(=O)[nH]c2=O)c1 | -7.63%
O=C(NCC1CCCO1)c1ccc2ccccc2n1 (stereo not drawn) | -3.04%
Cc1cc(C)cc(OCC(O)CN2CCC(CN3C(=O)c4cccc5cccc(c45)C3=O)CC2)c1.Cl (stereo not drawn) | -70%
COc1ccc(S(=O)(=O)N2CCN(CCc3ccccc3)CC2)c(OC)c1 | -25.6%
COc1ccc(NC(=O)CCc2nc3ccccc3s2)c(OC)c1 | -0.68%
O=C(NCc1cccnc1)c1cccc2c1C(=O)N(Cc1cccnc1)C2 | -11%
CC(C)c1ccc(NC(=O)CNCC(c2ccccc2)N(C)C)cc1 (stereo not drawn) | -27.6%
C/C(N)=C(/C#N)C(=O)COC(=O)C1CCN(C(=O)c2ccc(Cl)cc2)CC1 | -14.3%
Nc1nnnn1CC(=O)N/N=C/c1ccc(-c2cccc(Cl)c2)o1 | 8.79%
Cc1ccc([N+](=O)[O-])cc1N=C(c1cccc([N+](=O)[O-])c1)N1CCOCC1 | -26%
Cc1oc(-c2ccc(-c3ccccc3)cc2)nc1CN(C)C1CCOC1 (stereo not drawn) | -55.8%
CS(=O)(=O)NNC(=O)c1cc2cc3ccccc3nc2s1 | 9.84%
COc1cc(OC)cc(C(=O)Nc2cccc(NC(=O)c3ccccc3)c2)c1 | -27.3%
CC(=O)c1ccc(N2CCN(S(=O)(=O)c3ccc(-c4cc(C)no4)s3)CC2)cc1 | -1.08%
CCN1C[C@]2(C)CC[C@H](OC)[C@]34C2[C@H](OC(C)=O)[C@@]2(OCO[C@@]25C[C@H](OC)[C@H]2C[C@]3(O)C5[C@H]2OC)[C@@H]14 | 39.8%
CN1CC(C(=O)c2ccc(Cl)cc2)C(c2ccccc2)C1 (stereo not drawn) | -31.8%
COc1ccc(S(=O)(=O)N2CCCCC2)cc1NC(=O)c1cc([N+](=O)[O-])ccc1N1CCOCC1 | -30.4%
Br.CCOC(=O)Cn1c(=N)n(Cc2ccccc2)c2ccccc21 | -34.6%

Compound | hERG current change (%, negative = inhibition) at 10uM
COc1cccc(/C=C2\SC(=S)N(CC(=O)N(C)C3CCS(=O)(=O)C3)C2=O)c1 (stereo not drawn) | 1.18%
O=C(C1CCN(S(=O)(=O)c2cnc[nH]2)CC1)N1CCN(Cc2ccc3c(c2)OCO3)CC1 | 0.674%
CCn1c(CCNC(=O)c2ccc(Cl)c(Cl)c2)nnc1SCCOc1ccc(OC)cc1 | -8.77%
COc1ccc(CC(=O)NNC(=O)CCc2ccccc2)cc1OC | 14.8%
COCCCN(C(=O)CCOc1ccc(C(C)(C)C)cc1)c1c(N)n(Cc2ccccc2)c(=O)[nH]c1=O | -62.2%
Cc1ccc(-c2nc(CS(=O)CC(=O)N3CCN(c4ccc(F)cc4)CC3)c(C)o2)cc1 (stereo not drawn) | -42%
O=C(O)C(=O)O.OC(CNCc1ccc(Cl)cc1)COc1ccccc1 (stereo not drawn) | -41.9%
O=C(CNC(=O)c1ccccc1)N/N=C/C=C/c1ccccc1 | -1.96%
CCOc1ccc(C(=O)CCC(=O)Nc2cc(C)ccn2)cc1 | 11.8%
CC(=O)COC(=O)C1CCN(S(=O)(=O)c2cc([N+](=O)[O-])ccc2Cl)CC1 | -51.8%
CN(C)S(=O)(=O)c1ccc(NC(=S)NC(=O)C2CCC2)cc1 | 10.3%
Cc1ccc(S(=O)(=O)CCC(=O)OCC(=O)N2c3ccccc3CC2C)cc1 (stereo not drawn) | 13%
CCOc1cc(C(=O)N2CCC3(CC2)OCCO3)cc(OCC)c1OCC | -12.5%
O=C(NCc1ccccc1CN1CCCC1)c1cccc(N2CCCC2=O)c1 | -3.11%
O=S(=O)(NCc1ccccn1)c1ccc2c(c1)OCCO2 | 10.5%
O=C(c1cc2ccccc2[nH]1)N(Cc1cccnc1)CC1CCCN(C2CCCCC2)C1 (stereo not drawn) | -73.7%
CCOc1ccc(NC(=O)Nc2cc(-c3ccccc3)sc2C(=O)OC)cc1 | -4.41%
O=C(Nc1cccc(Cl)c1Cl)c1ccccc1OCC(=O)N1CCOCC1 | -13.5%
COc1cc(C(CCN2CCCCC2)c2c(OC)cc(OC)c3c(-c4ccccc4)cc(=O)oc23)cc(OC)c1OC (stereo not drawn) | -67%
COc1ccc(C(=O)C2CCCN(Cc3cccn3-c3nccs3)C2)cc1F (stereo not drawn) | -83.5%
O=C(Nc1ccnn1C1CCN(C2CCC2)CC1)c1ccccc1 | -0.539%

— article PMC4336329 (PLoS ONE, 2015)
